A selection: hits, their analogues and other compounds. The true share with any hit is near 3.3%.
AmpC inh no detg – AmpC beta-lactamase inhibition without detergent. P00811. AmpC nitrocefin hydrolysis, absorbance 480 nm, 0.0001% Triton. Potency, µM (doses to about 57.1 µM), without a hit: top-dose activity change, negative = inhibition, most hits filed as inhibitors. 330,000 compounds, 0.52% hits. AID 485341;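 further: plate controls were no compound for no effect and no enzyme for full effect; nearly all actives have a fitted effect of over 20% in size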
Target sequence (P00811 whole entry, looked up): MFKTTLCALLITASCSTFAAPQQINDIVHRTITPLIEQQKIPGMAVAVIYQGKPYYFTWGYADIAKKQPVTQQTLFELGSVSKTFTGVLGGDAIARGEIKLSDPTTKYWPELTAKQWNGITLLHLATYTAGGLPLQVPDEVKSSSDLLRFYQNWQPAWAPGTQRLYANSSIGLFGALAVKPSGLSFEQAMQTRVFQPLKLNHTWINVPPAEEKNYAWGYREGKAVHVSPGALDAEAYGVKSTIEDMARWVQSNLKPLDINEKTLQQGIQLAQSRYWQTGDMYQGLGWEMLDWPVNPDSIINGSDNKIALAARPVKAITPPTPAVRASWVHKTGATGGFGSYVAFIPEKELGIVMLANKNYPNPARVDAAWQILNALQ
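20 mM phosphate pH 7.0 + 0.01% (detergent screen) or 0.0001% Triton X-100; 5.3 nM AmpC reagent; cpd preinc 15 min RT; nitrocefin (800 uM stock) to start; A480 q20 s × 4 min; Activity was normalised to no-enzyme and no-compound control wells.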
AmpC detergent – inhibitors of E. coli AmpC beta-lactamase with detergent; P00811; AmpC hydrolysis of nitrocefin, absorbance 480 nm, 0.01% Triton; Potency, µM (doses to about 114 µM), for the others: top-dose activity change, negative = inhibition, actives largely listed as inhibitors; 370,000 compounds, 0.041% hits; AID 485294;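 further: 0% = no-compound wells and -100% = no-enzyme wells; nearly all actives have a fitted effect of over 25% in size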
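20 mM phosphate pH 7.0 + 0.01% (detergent screen) or 0.0001% Triton X-100; 5.3 nM AmpC reagent; cpd preinc 15 min RT; nitrocefin (800 uM stock) to start; A480 q20 s × 4 min; Activity was normalised to no-enzyme and no-compound control wells.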
Sm TGR block – S. mansoni TGR enzyme inhibition | AID 485364 | purified TGR, DTNB reduction, TNB absorbance 405 nm | Potency, µM (highest dose often 114 µM), for inactives: at the top dose activity change, negative = inhibition, most hits filed as inhibitors | 360,000 compounds, 3% hits; further: nearly all actives have a fitted effect of over 60% in size
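TGR 20 nM + NADPH 100 uM (dispensed conc.), cpd preinc 15 min RT; start with NADPH (500 uM addition) then DTNB (15 mM addition). Kinetic TNB absorbance, 405 nm filter. Four-parameter Hill fit across titration.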
Starred values were filed as active, the others as inactive; ? = inconclusive; nt = not tested or not shown; [ ] = remark or other dose. The call rests on the fitted dose curve; in most records, active means well fitted curve in the direction sought with a large enough effect; inconclusive means small, poorly fitted or top-dose-only effect, or another doubt; inactive means no such curve, though single readings can be large; an effect the other way counts as inactive or inconclusive. Unless noted, on the % scale 0 is the no-effect control and ±100 the full control effect; potency means the concentration at half of the fitted maximal effect.

SMILES | AmpC inh no detg | AmpC detergent | Sm TGR block
Cc1cccc2sc(NC(=O)CSc3nnnn3C)nc12 | -33% | ? | 0%
O=[N+]([O-])c1cc(C(F)(F)F)ccc1Sc1nccn1Cc1ccccc1 | -5% | 2% | -9%
Cc1nc(-c2ccc(C)c(N3CCN(C(=O)Nc4cccc(Cl)c4C)CC3)c2)no1 | nt | 5% | 3%
O=C(C[n+]1cn(C(F)F)c2ccccc21)c1ccc(Br)cc1 | -29% | -8% | 4µM*
CC[C@]12c3[nH]c4ccccc4c3CCN1C(=O)C(CC(=O)NCCCN(C)C)C[C@@H]2C(=O)N1CCN(C(=O)C2CC2)CC1 (some centres not stated) | 27% | nt | nt
COc1cccc(C2=NOC(C(=O)N3CCN(c4ccccc4)CC3)C2)c1OC (configuration not stated) | 25% | ? | 5%
O=S(=O)(c1ccccc1)c1nc(-c2ccco2)oc1NCc1cccnc1 | -13% | -3% | 25µM*
Cn1cccc1/C=C1\C(=O)NC(=O)N(Cc2ccco2)C1=O | -31% | 4% | 40µM*
NC(=S)Nc1ccc(Cl)c(Cl)c1 | -19% | -7% | 11%
CCCCCOC(=O)c1ccc(NC(=O)c2cccc(NC(=O)c3ccccc3C(=O)O)c2)cc1 | -21% | -6% | -24%
COc1ccc(C(=O)N/N=C/c2ccc(N3CCOCC3)s2)cc1OC | -12% | -7% | -29%
O=C1OC/C(=C(/O)c2ccc(Cl)cc2)C1=O | -16% | 0% | 16µM*
CCc1ccc(-n2c(=O)c3sc4ccccc4c3n(Cc3cccc(F)c3)c2=O)cc1 | nt | 10% | 6%
O=c1c(O)c(-c2ccccc2)oc2cc(O)cc(O)c12 | -6% | nt | nt
COc1ccc(S(=O)(=O)N2CCN(C(=O)C3CCCCC3)CC2)cc1 | -1% | -7% | 0%
COc1ccc2c(CC(=O)OCC(=O)Nc3ccc(C)cc3)coc2c1 | -33% | -14% | 9%
Cc1cccc(NS(=O)(=O)c2cc3c(cc2C)NC(=O)CO3)c1 | -20% | -15% | -20%
CCc1ccc2oc(C(=O)Nc3cccc(Cl)c3C)cc(=O)c2c1 | nt | 1% | -2%
Cc1cc(C)c2[nH]c(=O)c(CN(Cc3cccnc3)C(=S)NCCCN(C)C)cc2c1 | 83% | 4% | ?
COc1ccc(S(=O)(=O)NCc2ccco2)cc1-c1nnc2c3ccccc3c(C)nn12 | 64% | 1% | 56µM*
Cc1ccn2cc(CNC(=O)c3cccs3)nc2c1 | 3.5µM* | ? | -1%
COc1ccc2ccccc2c1C1CC(=O)N2CN(C3CCCCC3)CSC2=C1C#N (configuration not stated) | -43% | -7% | 28µM*
COC(=O)C1(C(=O)OC)NOC2C(=O)N(c3ccc(Cl)cc3Cl)C(=O)C21 (configuration not stated) | 4.5µM* | 5% | 5%
N#CC1(NC(=O)CN2C(=O)NC(c3ccccc3)(c3ccccc3)C2=O)CCCC1 | -19% | 2% | 1%
c1nc(N2CCCC2)c2[nH]cnc2n1 | -19% | ? | -7%
SMILES | AmpC inh no detg | AmpC detergent | Sm TGR block
NS(=O)(=O)c1ccc(NC(=S)NC(=O)c2ccco2)cc1 | -17% | -5% | 56µM*
O=C(COC(=O)c1ccc(S(=O)(=O)NCc2ccco2)cc1)c1ccccc1 | -28% | 2% | 1%
CCOC(=O)c1c(/C=N/Nc2ccccc2)c2sc(C)cc2n1C | -28% | -3% | 22µM*
Cc1ccc(Cl)cc1NC(=O)CN1C(=O)C(C)(C)c2cc(S(=O)(=O)N3CCCCC3)ccc21 | nt | -5% | -10%
COc1ccc(S(=O)(=O)Cc2ccc(C(=O)NCc3ccccn3)o2)cc1 | 4% | 1% | 35µM*
Cc1cccc(NC(=O)CCCN2C(=O)c3ccccc3C2=O)n1 | -15% | 2% | 8%
O=[N+]([O-])c1cccc(NC(=S)N2CCOCC2)c1 | -18% | -5% | 4%
CC1CCCCC1NC(=S)NC(=O)c1cccs1 (configuration not stated) | -26% | -14% | 22µM*
O=C1CCC(C(=O)N2CCSCC2)CN1Cc1cccc(C(F)(F)F)c1 (configuration not stated) | 40% | -6% | -15%
Cc1oc(-c2nc3ccccc3n2C)cc1C(=O)c1ccccc1 | -12% | -2% | 25µM*
CCOC(CCNC(=O)c1cc(-c2cccs2)nc2ccccc12)OCC | 62% | 1% | -13%
COc1cc(-c2noc(C)c2C#Cc2ccc(N)cc2)cc(OC)c1OC | 94% | ? | -15%
O=[N+]([O-])c1ccc(Sc2nccn2Cc2ccccc2)c([N+](=O)[O-])c1 | -28% | 0% | 28µM*
CC(C)CCOc1ccc(C(=O)O)cc1 | -53% | -10% | -6%
CN1c2ccccc2C(O)=C(C(=O)Nc2ccccc2)S1(=O)=O | -28% | 7% | 67%
CCOC(=O)c1sc2nc3n(c(=O)c2c1C)CCCCC3 | 24% | ? | 0%
O=C(/C=C/c1ccc(O)cc1)c1ccccc1 | -32% | 2% | -19%
Cc1ccc(S(=O)(=O)N2CCOCCOCCOCCOCCOCC2)cc1 | 17% | 6% | 7%
O=C(c1nnsc1S(=O)(=O)c1ccc(Cl)cc1)N1CCOCC1 | -12% | 2% | 11µM*
CC(Sc1nc2ccccc2c(=O)n1C)C(=O)N(C)C1CCCCC1 (configuration not stated) | 49% | -5% | 3%
COC(=O)c1ccsc1NC(=O)CCS(=O)(=O)c1ccc(Cl)cc1 | -23% | -2% | ?
O=C(C1=NN[C@@H]2C(=O)N(c3cccc(C(F)(F)F)c3)C(=O)[C@H]12)c1cnccn1 | -8% | -2% | 18µM*
Cc1csc(CN(C)C(=O)CC2C(=O)NCCN2Cc2ccc(Cl)c(F)c2)n1 (configuration not stated) | 81% | -4% | 45µM*
COc1cccc(NC(=S)N2CCN(S(C)(=O)=O)CC2)c1 | -4% | 4% | -1%
COCCCNC(=O)CN1C(=O)COc2ccc(S(=O)(=O)N3CCCC3)cc21 | nt | ? | -7%
SMILES | AmpC inh no detg | AmpC detergent | Sm TGR block
COc1ccc(N2C(=O)CC(NC3CCCCNC3=O)C2=O)cc1 (configuration not stated) | -11% | 1% | 20µM*
O=C(O)c1cc(Cl)c2c(c1)[C@@H]1C=CC[C@@H]1[C@H](c1ccc(S(=O)(=O)N3CCOCC3)cc1)N2 | -31% | 1% | 14µM*
O=S(=O)(NCc1ccc(F)cc1)c1ccc(N2CCCCS2(=O)=O)cc1 | nt | -11% | -13%
CCC1CO/C(=C(\C(Cl)=C(Cl)Cl)[N+](=O)[O-])N1 (configuration not stated) | -13% | 5% | 8.9µM*
Cc1ccc2[nH]c(=O)c(CN(CCCN3CCOCC3)C(=O)NC3CCCCC3)cc2c1 | 101% | ? | 100µM*
O=C1c2ccccc2N[C@@H]2C=CC[C@@H]2N1O | -18% | nt | nt
Cc1cc(OCC(=O)N2CCC(C(N)=O)CC2)c2c(C)cc(=O)oc2c1 | -16% | -14% | -13%
COCCn1ccc2c(OCC(=O)Nc3cccc(NC(C)=O)c3)cccc2c1=O | -3% | -11% | -8%
COc1ccc(NC(=O)/C=C/c2ccccc2)cn1 | -19% | -12% | 4%
CCn1cc(C(=O)NCCCOC(C)C)c(=O)c2cc(S(=O)(=O)N3CCOCC3)ccc21 | 145% | 4% | 6%

Assay outcomes: PubChem, National Center for Advancing Translational Sciences (NCATS)
